Source: PubChem BioAssay AID504773 (Broad Institute, 2011)
Potency and affinity values are given separately. Active and inactive are the calls of the source.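 Rule for the calls: active = polarization signal falls with dose and the fitted half-maximal concentration is at or below ten times the sample's top valid dose; inconclusive = flat curve at 30 to 70% inhibition, or poor fit; inactive = signal rises, flat within 30%, or potency beyond limit.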

biological target: Golgi-associated PDZ and coiled-coil motif-containing protein (Homo sapiens) (UniProt Q9HD26); experiment: CAL PDZ peptide-binding inhibitors, dose response, biochemical, fluorescence polarization, Cerulean-tagged CAL PDZ, cherry-picks (AID 504773); settings: 1 h; series mostly up to 50 µM

outcome, inactive:
COc1cc([N+](=O)[O-])ccc1NC(=O)CN1CCN(C(=O)c2ccco2)CC1
O=C(COc1ccccc1)N1CCCCCCC1
CC(=Nc1ccccc1O)c1sc2ccccc2c1O
CCN(CC)S(=O)(=O)c1ccc2nc(NC(=O)c3ccco3)sc2c1
COc1ccccc1NC(=O)c1c([N+](=O)[O-])cnn1C
COc1ccccc1Oc1coc2cc(OC(=O)N3CCOCC3)ccc2c1=O
CCCNC(=O)C(=O)NCC1CCCN1CC (configuration not stated)
O=C(CNCc1ccccc1)Nc1ccc(F)cc1
CCN1CCN(S(=O)(=O)c2ccc(OC)c3ccccc23)CC1
CC(C)n1cc(C(=O)N2CCCC(N3CCN(c4ccc(F)cc4)CC3)C2)cn1 (configuration not stated)
O=C(CCN1C(=O)c2ccccc2C1=O)CN1CCOCC1
CCOc1c(Cl)cc(CNc2nnnn2C)cc1OC
CC12CNCC(C)(CN(C3(O)C(=O)Nc4ccc(Br)cc43)C1)C2=O (configuration not stated)
COCCCNC(=O)c1c[nH]c2ccc(S(=O)(=O)N3CCC(C)CC3)cc2c1=O
O=C(NCc1ccccc1)C1CCCN(c2nc3ccsc3c(=O)s2)C1 (configuration not stated)
COc1ccc(/C=C2\N=C(c3ccc(C)cc3)OC2=O)cc1
O=[N+]([O-])c1ccccc1S(=O)(=O)NC1CCCCCCC1
CCNS(=O)(=O)c1ccc(CCC(=O)N2CCCC2)cc1
CC1CCC(NC(=O)c2ccc3c(c2)S(=O)(=O)c2ccccc2C3=O)CC1 (configuration not stated)
CCCSC1=N/C(=C\c2ccc([N+](=O)[O-])o2)C(=O)S1
Cc1cccc(C)c1NC(=S)NC(=O)c1ccc(Br)o1
CSc1ccccc1NC(=O)C1CC(c2c(F)cccc2Cl)=NO1 (configuration not stated)
COc1cc(S(=O)(=O)n2nc(C)cc2C)ccc1Cl
CC1(C2CC2)NC(=O)N(CC(=O)NCC(=O)Nc2ccc(F)c(F)c2F)C1=O (configuration not stated)
Cc1c(NC(=O)CN2CCC(C(N)=O)CC2)cccc1[N+](=O)[O-]
CC1CCN(C(=O)COC(=O)c2cccs2)CC1
N/C(=N\OC(=O)Cc1ccccc1[N+](=O)[O-])c1cccnc1
Cc1ccc(C(=O)Nc2ccccc2)cc1S(=O)(=O)N1CCN(C)CC1
COc1ccc(Cl)cc1C(=O)Nc1ccc2c(c1)OCCO2
COc1ccc(C(=O)Nc2nccs2)cc1
CC(C)Oc1ccc(C(=O)Nc2ccc(S(=O)(=O)N3CCN(C)CC3)cc2)cc1
Cc1sc2ncn(CC(=O)NCCCC(=O)N3CCN(Cc4ccc5c(c4)OCO5)CC3)c(=O)c2c1C
O=c1c2cc3c(cc2[nH]c(=S)n1CCN1CCOCC1)OCO3
O=C(c1cc(Br)ccc1Cl)N1CCN(c2ccccn2)CC1
CCc1nc(SCC(=O)c2ccccc2)c2c(=O)n(C)c(=O)n(C)c2n1
Cn1nc(C(=O)N2CCCc3ccccc32)c2ccccc2c1=O
CC(C)CNC(=O)COC(=O)CCC(=O)c1ccc(Cl)cc1
